Compounds with a hit are over-represented: about 1.7% of the library has one in this group of screens.
V-ATPase pHluor – regulators of yeast V-ATPase proton transport; S. cerevisiae, pHLuorin cytosolic pH fluorescence; response, % at 10 µM; actives 0.37% (n = 350,000); AID 504577; in the data active = response mostly above about 7.3%, no sharp cut-off; inactive = mostly below about 5.4%; also: actives read high
HTR5A ag – counter-screen for OPRM1-OPRD1 agonists: human HTR5A agonism | P47898 | HTR5A agonist assay, luminescence, cell-based | activation, % at 9.3 µM | actives 0.61% (n = 340,000) | AID 504692; in the data active = activation mostly above about 9.5%, no sharp cut-off; inactive = mostly below about 7.6%;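 also: 0% = cells with vehicle only and 100% = reference agonist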
HTR5A inv ag – HTR5A inverse agonism, opioid heterodimer counter-screen | actives 0.083% (n = 340,000) | P47898 | HTR5A cell line, luminescence | inhibition, % at 9.3 µM | AID 504634; in the data active = inhibition mostly above about 23%, no sharp cut-off; inactive = mostly below about 18%;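 also: 0% = cells with DMSO and 100% = no-cell wells with DMSO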
MOR-DOR ag – OPRM1-OPRD1 heterodimerization agonism; P35372+P41143; cells, luminescence; activation, % at 9.3 µM; actives 0.3% (n = 340,000); AID 504326; in the data active = activation above about 18%;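 also: 0% = vehicle-treated cells and 100% = reference agonist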
Target sequence (P35372 whole entry, looked up): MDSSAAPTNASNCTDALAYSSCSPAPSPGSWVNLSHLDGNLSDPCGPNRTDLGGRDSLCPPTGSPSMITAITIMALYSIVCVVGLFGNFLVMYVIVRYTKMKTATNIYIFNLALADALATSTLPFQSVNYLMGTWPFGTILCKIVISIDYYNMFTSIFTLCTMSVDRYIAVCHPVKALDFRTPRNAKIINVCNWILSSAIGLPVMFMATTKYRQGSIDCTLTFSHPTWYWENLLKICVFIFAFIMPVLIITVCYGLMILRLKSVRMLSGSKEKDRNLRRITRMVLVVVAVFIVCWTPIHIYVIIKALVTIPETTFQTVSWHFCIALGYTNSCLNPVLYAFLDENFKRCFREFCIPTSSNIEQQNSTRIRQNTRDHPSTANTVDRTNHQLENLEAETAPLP
Target sequence (P41143 whole entry, looked up): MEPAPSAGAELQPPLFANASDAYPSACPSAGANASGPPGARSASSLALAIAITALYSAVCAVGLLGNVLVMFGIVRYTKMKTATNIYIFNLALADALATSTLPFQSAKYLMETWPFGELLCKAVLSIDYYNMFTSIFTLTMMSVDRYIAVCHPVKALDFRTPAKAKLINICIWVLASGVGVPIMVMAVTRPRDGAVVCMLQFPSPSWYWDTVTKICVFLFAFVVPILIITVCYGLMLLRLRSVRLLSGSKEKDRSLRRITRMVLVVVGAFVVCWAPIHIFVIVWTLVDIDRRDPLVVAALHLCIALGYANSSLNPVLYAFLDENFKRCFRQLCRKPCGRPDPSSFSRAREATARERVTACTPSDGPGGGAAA
MIN6 prolif – inducers of beta-cell replication in MIN6 cells; MIN6 cells proliferation, ATPlite luminescence, 48 h; cells starved in 0.2% serum; 100% = growth in 10% serum; proliferation, % at 10 µM; actives 0.29% (n = 330,000); AID 2380;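 active = compounds whose signal lies at least 3.5 SD above the mean of all wells on their plate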;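 also: 0% = DMSO-treated cells in low-serum medium and 100% = 10% serum control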
MOR-DOR inv ag – inverse agonists of human mu-delta opioid receptor heterodimerization. AID 504357. actives 0.21% (n = 340,000). cell-based MOR-DOR heterodimer luminescence, inverse agonism. P35372+P41143. inhibition, % at 9.3 µM; in the data active = inhibition above about 22%, passing the limit was not always enough;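 also: 0% = cells with DMSO and 100% = wells without cells with DMSO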
* hit, by the source's call; i = inactive; nt = no result given.

SMILES	V-ATPase pHluor	HTR5A ag	HTR5A inv ag	MOR-DOR ag	MIN6 prolif	MOR-DOR inv ag
CCCc1cc(=O)n2[nH]c(-c3ccco3)nc2n1	15.7*	0.9	14.4	1.1	-4.6	-6.2
CCC(C)(C)NC(=O)C(c1ccc(OC)cc1)N(Cc1ccc(OC)cc1)C(=O)CCC(=O)Nc1cc(C)on1 (stereo not drawn)	-0.8	-2.0	-8.0	-2.2	4.1	13.6
COc1ccccc1-c1ccc2c(c1)O[C@@H](CN(C)C(=O)c1ccncc1)[C@H](C)CN([C@@H](C)CO)S2(=O)=O	-0.5	nt	nt	nt	nt	nt
O=C(NCCNc1ccc([N+](=O)[O-])cc1C(F)(F)F)c1cccc(F)c1	1.8	13.8*	5.5	1.8	-4.2	-9.3
O=C(CCN1C(=O)C2CCCCC2C1=O)Nc1nc(-c2ccccc2)cs1 (stereo not drawn)	0.8	-3.3	-23.0	-1.5	-2.8	7.5
CCN(CC)CCOC(=O)C1(c2ccccc2)CCOCC1	0.4	10.6*	-31.2	-1.5	-1.1	8.7
COc1ccc(N(CC(=O)NCCSc2ccccn2)S(=O)(=O)c2ccc(C)cc2)cc1OC	-1.0	13.9*	-9.1	-2.7	3.7	14.0
O=C(Nc1ccc(N2CCN(C(=O)c3ccco3)CC2)cc1)c1ccc([N+](=O)[O-])cc1Cl	5.1	10.1*	0.2	0.6	-4.5	-1.8
N#Cc1ccc(Oc2cnccn2)cc1	1.5	-2.4	8.6	-1.4	-0.6	6.1
CCN(CC)c1ccc(/C=N/NC(=S)NCc2ccccc2)cc1	0.5	13.7*	8.3	2.3	-2.7	-13.3
COc1ccc(CC(NC(=O)c2ccccc2)C(=O)NCC(=O)O)cc1 (stereo not drawn)	0.0	5.9	7.7	-1.0	-0.6	5.3
O=C1c2ccccc2C(=O)N1CCCP(=O)(O)CCc1ccccc1	-0.2	5.1	-4.4	-1.6	-0.7	7.4
CC(=O)NNC(=S)NC(=O)C(c1ccccc1)c1ccccc1	1.4	-7.8	20.4	-3.9	-2.8	19.7
COc1ccc2c(c1)CC/C2=N\OC(=O)c1cccc(C)c1	1.4	13.8*	-1.1	6.9	0.0	-33.4
CC1Oc2ccccc2N(CC(=O)N2CCCC2)C1=O (stereo not drawn)	14.4*	-1.9	7.0	-3.0	-2.8	13.9
COc1ccc(/C=C/CN2CCC(n3nccc3NC(=O)C3CCCC3)CC2)cc1	1.6	3.9	-14.1	-4.1	-2.3	23.6
O=[N+]([O-])c1ccc(S(=O)(=O)NN=Cc2ccc(Cl)c(Cl)c2)cc1	1.4	12.8*	-50.5	-1.6	nt	8.0
O=C1C=CC(=Nc2cccc3c2C(=O)c2ccccc2-3)O1	10.7*	-3.1	11.0	-1.0	nt	5.3
O=C(ONC1=NCCCCC1)c1c(F)cccc1F	-3.3	5.2	-27.2	3.0	-2.6	-16.1
CCC1Oc2ccccc2N(CC(=O)N2CC(C)CC(C)C2)C1=O (stereo not drawn)	3.1	nt	nt	nt	nt	nt
O=C(Nc1ncn[nH]1)C(F)(F)C(F)F	0.0	-1.3	4.6	-0.7	-4.3	4.1
CNc1cccc2c1C(=O)c1ccccc1C2=O	-4.0	1.9	-4.9	3.6	nt	-21.5
COc1cccc(N(CC(=O)NCC2CCCO2)C(=O)CNS(=O)(=O)c2ccccc2)c1 (stereo not drawn)	-3.2	3.8	-9.8	-0.9	8.4*	5.4
CCCCS(=O)(=O)/C=C\C1C2C=CC(C2)C1S(=O)(=O)CCCC (stereo not drawn)	5.1	-2.7	7.5	-1.2	7.8	6.8
Cc1cc(C)cc(NC(=O)C(Nc2ccccc2)c2ccccc2)c1 (stereo not drawn)	-3.8	12.4*	-9.7	10.9	-3.4	-50.7
SMILES	V-ATPase pHluor	HTR5A ag	HTR5A inv ag	MOR-DOR ag	MIN6 prolif	MOR-DOR inv ag
O=C(/C=C/c1cccc([N+](=O)[O-])c1)c1ccc([N+](=O)[O-])o1	177.2*	-8.6	21.9	1.0	nt	-5.6
Cn1c(NC(=O)c2cccc(Cn3cc(Cl)cn3)c2)nc2ccccc21	5.5	2.4	-7.0	1.2	-1.2	-6.5
COc1ccc(-n2c(SCC(=O)N(C)C3CCS(=O)(=O)C3)nc3ccc(O)cc3c2=O)cc1OC (stereo not drawn)	-0.2	1.1	-4.3	-3.1	-1.6	15.0
CCn1c(N2CCN(S(=O)(=O)c3ccccc3C(F)(F)F)CC2)nc2ccccc21	-0.3	12.6*	-62.1	2.3	0.6	-12.3
C[C@@H]([C@@H](O)c1ccccc1)N(C)C(=O)C(N)Cc1ccccc1 (stereo partly drawn)	26.2*	6.9	7.3	-1.3	-3.3	5.8
NS(=O)(=O)c1ccc(NC(=O)COC(=O)c2cn(-c3ccccc3)nc2-c2ccc(F)cc2)cc1	-1.2	11.7*	-42.8	3.6	0.6	-18.7
O=C(CCN1C(=O)/C(=C/c2ccccc2)SC1=S)NCCc1ccc(O)cc1	4.2	13.7*	-55.5	11.5	-6.6	-60.7
O=[N+]([O-])c1c(NCCO)cc(N2CCCCC2)c2nonc12	-1.5	-2.0	5.5	-0.3	-1.1	1.9
CCOc1ccc(C(=O)N2CCN(CC(=O)N3CCCC3)CC2)cc1OCC	8.5	0.5	1.2	-0.9	0.7	3.6
COc1ccc(C(=O)C(CCCCC(CN(C)C)C(=O)c2ccc(OC)cc2)CN(C)C)cc1 (stereo not drawn)	2.5	-2.1	-4.1	0.0	-6.8	-0.2
CCOC(=O)c1nnn(-c2nonc2N)c1COc1ccccc1	4.2	11.0*	-11.0	3.3	0.2	-18.8
Cc1ccc2nc(/C(C#N)=C\c3ccc([N+](=O)[O-])o3)[nH]c2c1	85.8*	105.3*	-182.1	575.4*	-4.6	i
CCOC(=O)C(=CNc1cc(C)ccc1C)C(=O)OCC	2.5	-1.2	-5.1	6.4	-5.0	-32.4
O=C1c2ccccc2N(Cc2ccc(Cl)cc2)C2=NCCN12	3.2	10.7*	-28.5	-0.5	-0.7	3.7
CCn1cc(S(=O)(=O)N2CCCC2)cn1	5.4	-1.3	-18.3	-1.8	-1.7	9.9
CCOC(=O)CNC(=O)Cc1ccc(Cl)cc1	-0.1	5.5	-2.4	-1.1	1.7	5.4
COc1ccc(C2C(O)C(c3c[nH]c4ccccc34)=NN2C(=O)CCl)cc1 (stereo not drawn)	-4.4	56.0*	-149.9	60.1*	-3.6	-319.6
CCCCn1c(=O)c(CC(C)=O)nc2ccccc21	2.5	-2.5	6.7	-0.7	1.4	5.3
CC(=O)Nc1ccc(S(=O)(=O)NN=Cc2ccc(Cl)c(Cl)c2)cc1	-1.3	11.8*	-46.1	-5.9	nt	30.5
Cn1c(SCC(=O)Nc2ccc(C(=O)O)cc2)nc2scc(-c3ccccc3Cl)c2c1=O	5.0	0.9	-3.6	-4.2	0.5	21.7
CCc1nn(CCCC(=O)N(C)Cc2ccccc2)c(=O)c2cc3occc3n12	-2.4	-1.1	-2.9	-1.6	3.4	8.2
COc1ccccc1CNC(=O)[C@H](C)NC(=O)C1CCN(C(=O)[C@@H](N)C(C)C)CC1	4.2	8.4	20.2	-1.2	1.1	6.2
CC(C)NCc1nnc(-c2ccccc2Cl)o1	0.4	0.6	-1.7	-1.4	-1.1	6.5

Assay outcomes deposited in PubChem BioAssay by several laboratories.
